Measured values published in PubChem BioAssay AID1053124 (Broad Institute, 2014).
Results with a measured potency or affinity are listed apart. A number with no mark means an inactive call.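 The calls were made as follows: active = cell killing whose fitted half-effect concentration is at most twice the top valid dose tested; inconclusive = flat curve with 30 to 70% killing, or a poor fit; inactive = effect in the rising direction, plus the rest.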

Test: viability loss in A549 lung cells – cell-based, ATP luminescence, cherry-pick, set 2, cytotoxicity control, dose response (AID 1053124);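 also: 0% = neutral control wells and -100% = mitoxantrone 10 µM positive control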
Conditions: ATP luminescence (CellTiter-Glo), 72 h; series mostly up to 26 µM; activity change, negative = cytotoxicity: at the top concentration

Row | Structure (SMILES) | activity change, negative = cytotoxicity
1 | COc1cc(C(=O)NCCCNc2nc3c(C)cc(C)cc3cc2C#N)cc(OC)c1OC | -4.26%
2 | CNNC(=S)NC1CC2CC1C1C=CCC21 (centres undefined) | -2.33%
3 | CC(C)C(=O)Nc1sc2c(c1C(N)=O)CCN(Cc1ccccc1)C2 | -5.15%
4 | CC1CC(C)CN(CCCNC(=O)CCC(=O)N2CC(C)Oc3ccccc32)C1 (centres undefined) | -7.74%
5 | COCc1cc(C)nc(SCC(=O)Oc2ccc(Cl)cc2)c1C#N | -8.18%
6 | CCC(C)n1c(=N)c(C#N)cc2c(=O)n3cc(C)ccc3nc21 (centres undefined) | 2.88%
7 | Cc1cccn2c(=O)c3cc(C(=O)NCC4CCCO4)c(=N)n(CC4CCCO4)c3nc12 (centres undefined) | 3.13%
8 | CCOC(=O)c1cc2c(=O)n3cccc(C)c3nc2n(CC(C)C)c1=NC(=O)c1ccco1 | -14.7%
9 | Nc1ccc(C#Cc2ccc3c(=O)c4ccccc4oc3c2)cc1 | -9.82%
10 | S=C(NCC1CCCO1)N1CCN(Cc2ccccc2Cl)CC1 (centres undefined) | -0.535%
11 | N#Cc1ccc(OCC(=O)OCC(=O)N2CCc3ccccc32)cc1 | -1.74%
12 | O=C(O)c1ccc(N2N=C(c3ccccc3)CC2c2ccccc2)cc1 (centres undefined) | -7.85%
13 | CCOC(=O)c1c(NC(=O)CSc2ncccn2)sc2c1CCN(Cc1ccccc1)C2 | -20.4%
14 | NC(=O)c1c(NC(=O)Cc2ccccc2)sc2c1CCN(Cc1ccccc1)C2 | -6.11%
15 | CCN1C(=O)c2cccc3c(S(=O)(=O)N(C)C)ccc1c23 | -14.3%
16 | COc1c(Cl)cc(-c2noc(C)c2C(=O)NCc2ccc3c(c2)OCO3)cc1Cl | 0.255%
17 | COCCCOc1cc(NCc2ccccc2)c2ncn(C(C)C)c2c1 | 1.48%
18 | Nn1c(SCC(=O)N2CCCC2)nnc1-c1cccs1 | 2.35%
19 | CCN1C=C(C(=O)OC)C(c2cccc(OC)c2OC)C(C(=O)OC)=C1 | -4.62%
20 | CCOC1=NN(c2ncc(C(F)(F)F)cc2Cl)C(=O)C1 | -4.45%

Row | Structure (SMILES) | activity change, negative = cytotoxicity
21 | CCC(C)n1c(=N)c(C#N)cc2c(=O)n3cccc(C)c3nc21 (centres undefined) | -3.92%
22 | CNC(=O)c1ccc(NC(=O)c2cccc(C(F)(F)F)c2)cc1 | -2.51%
23 | Cc1cc(OC(=O)c2ccccc2Cl)ccc1N1C(=O)CCC1=O | -0.659%
24 | N=c1c(C(=O)NCC2CCCO2)cc2c(=O)n3ccccc3nc2n1Cc1ccc(Cl)cc1 (centres undefined) | -16.8%
25 | Cc1ccc2nc3c(cc(S(=O)(=O)c4ccccc4)c(=N)n3Cc3ccco3)c(=O)n2c1 | -7.72%
26 | Cn1cnc(S(=O)(=O)Nc2ccc(OC(F)(F)F)cc2)c1 | 0.518%
27 | Cc1cc(-c2nc3cccnc3s2)ccc1NS(=O)(=O)c1cccs1 | -1.77%
28 | C=Cc1ccc(Cn2c(C)c(C(=O)NCc3cccc(C)c3)sc2=O)cc1 | 0.662%
29 | CN(C)/C=C/C(=O)c1c(F)cccc1F | 0.6%
30 | [O-]/[N+](=C/c1ccccc1)c1ccccc1 | 1.21%
31 | COc1ccc(Br)c(Cn2c(C)c(C(=O)NCc3ccc4c(c3)OCCO4)sc2=O)c1 | -2.12%
32 | CCOCCCNC(=S)N1CCCN(c2nc3cc(C)c(C)cc3cc2C#N)CC1 | -12.1%
33 | COc1ccccc1C1C2=C(CC(C)(C)CC2=O)N(CC(=O)O)C2=C1C(=O)CC(C)(C)C2 | -3.25%
34 | CN1CCc2c(sc(NC(=O)Cc3ccccc3)c2C#N)C1 | -5.87%
35 | CCOC(=O)c1cc2c(=O)n3ccccc3nc2n(CCCOC)c1=NC(=O)c1ccncc1 | -2.23%
36 | CC1CCN(C(=O)COc2cccc3c2CCN(Cc2ccccc2)C3=O)CC1 | -1.26%
37 | COCCCn1c(=N)c(C(=O)NC2CCCCC2)cc2c(=O)n3ccccc3nc21 | -12%
38 | CCOc1ccc(C(=O)c2cc3ccc(O)cc3oc2=O)cc1 | -0.025%
39 | CSCCC1(C(=O)O)NC(c2ccccc2O)C2C(=O)N(C(C)C)C(=O)C21 (centres undefined) | 2.79%
